# Measured values reported in PubChem BioAssay AID504332 (National Center for Advancing Translational Sciences (NCATS), 2011).
# The campaign covered roughly 350,000 compounds. About 31,000 (8.9%) were called active. Where a call stands in place of a potency, no number is given. Inconclusive results (about 15%) are left out. The sample holds actives, similar compounds and a random draw of the others, so the mix is not that of the screen. Unmarked numbers belong to inactive results. The call rests on the fitted dose curve; in most records, active means well fitted inhibition curve with a large enough effect; inconclusive means small, poorly fitted or top-dose-only effect; inactive means no such curve, though single readings can be large or run the other way.
# Target: Histone-lysine N-methyltransferase EHMT2 (Homo sapiens) (UniProt Q96KQ7)
# Sequence (Q96KQ7 913-1193 limits assumed): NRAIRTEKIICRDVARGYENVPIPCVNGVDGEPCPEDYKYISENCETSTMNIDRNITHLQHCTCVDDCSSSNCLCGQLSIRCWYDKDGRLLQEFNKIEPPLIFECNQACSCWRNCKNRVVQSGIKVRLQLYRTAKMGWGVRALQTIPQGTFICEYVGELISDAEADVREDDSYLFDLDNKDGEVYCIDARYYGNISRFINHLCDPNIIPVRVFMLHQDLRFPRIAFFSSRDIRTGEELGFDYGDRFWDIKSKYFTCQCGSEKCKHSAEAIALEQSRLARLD
# Assay: qHTS Assay for Inhibitors of Histone Lysine Methyltransferase G9a; further: nearly all actives have a fitted effect of over 75% in size
# Conditions: G9a H3K9 monomethylation, AlphaScreen, 2 h; series mostly up to 59 µM
# Summary of the method: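 Step 1: enzyme (final 20 nM) with compound, 15 min RT. Step 2: substrate peptide 500 nM and SAM 20 uM, 2 h RT. Step 3: anti-H3K9me1 antibody and AlphaScreen beads, 10 min, then plate read.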
# Potency means the concentration at half of the fitted maximal effect.
Structure (SMILES),Potency,"activity, negative = inhibition"
CCCCN(C(=O)c1nn(C)c(=O)c2ccccc12)c1c(N)n(CCC)c(=O)[nH]c1=O,–,-30.6% [at 12.7 µM]
Cc1nc2ccccc2c(C)c1C(=O)c1ccc(F)cc1,50.1 µM (active),–
CCCCOc1ccc(CN2C(=O)C(=O)c3cc(Br)cc(C)c32)cc1OC,6.31 µM (active),–
CC(=O)c1ccc(N2CCN(C(=O)c3ccc(Cl)c(S(=O)(=O)NC4CC4)c3)CC2)c(F)c1,inactive,–
Cc1ccc(Cn2c(=N)c(S(=O)(=O)c3ccc(C)cc3)cc3c(=O)n4ccccc4nc32)cc1,inactive,–
CCOC(=O)c1ccc(NC(=O)C2CCN(S(=O)(=O)c3ccc4c(c3)CCCC(=O)N4)CC2)cc1,inactive,–
O=C(CSc1nc(Nc2ccccc2)nc(N2CCOCC2)n1)Nc1cc(Cl)ccc1O,50.1 µM (active),–
Cc1ccc2c(=O)c(C(=O)c3ccc(Cl)cc3)cn(CC(=O)NC3CCCCC3)c2n1,inactive,–
CC(=O)c1c(C)[nH]c(C(=O)COC(=O)CCOc2ccc(C)cc2)c1C,inactive,–
CCCc1[nH]nc2c1C(C1CC=CCC1)C(C#N)=C(N)O2 (stereo not drawn),–,11.7% [at 102 µM]
COc1cc(OC)cc(-c2c(-c3ccc(F)cc3)c3cc(-c4ccc5cc[nH]c5c4)ccc3n2C)c1,–,26.5% [at 2.33 µM]
COc1ccccc1-c1nnc(C2CCN(C(=O)c3ccc(Cl)cc3)CC2)o1,inactive,–
O=S1(=O)CC/C(=N\Nc2ccc(F)cc2)c2ccsc21,10 µM (active),–
Fc1ccc(-c2ccc(-c3nn4c(-c5ccco5)nnc4s3)o2)cc1,15.8 µM (active),–
COc1cccc(/C=C/C(=O)OCC(=O)N2CCCc3ccccc32)c1,inactive,–
COc1ccc2oc(C(=O)NCC(Cc3ccccc3)N(C)C)c(C)c2c1 (stereo not drawn),inactive,–
O=C(NCc1ccncc1)c1cccc(NS(=O)(=O)c2ccc(F)c(F)c2)c1,inactive,–
N#Cc1cccc(NC(=O)CN2CCCCCC2)c1,inactive,–
COc1ccccc1NC(=O)C1=C(C)NC(=O)NC1c1ccc(C)s1 (stereo not drawn),inactive,–
O=C(CN1C(=O)COc2ccccc21)Nc1ccc(F)cc1,31.6 µM (active),–
O=C(COC(=O)Cc1c[nH]c2ccccc12)NCCc1ccccc1,inactive,–
COc1cccc2sc(N(CCCN(C)C)C(=O)CCS(=O)(=O)c3ccccc3)nc12,8.91 µM (active),–
CCc1cc2cc(OC)ccc2nc1SCC(=O)Nc1cc(OC)c(OC)cc1C(=O)O,50.1 µM (active),–
CCN1CCN(c2ccc(S(=O)(=O)N3CCCCC3)cc2NC(=O)Cc2c(Cl)cccc2Cl)CC1,inactive,–
Cc1c(NC(=O)Nc2ccc(F)c(Cl)c2)c(=O)n(-c2ccccc2)n1C,inactive,–

Structure (SMILES),Potency,"activity, negative = inhibition"
O=C(NCc1ccco1)c1nn2cccnc2c1Cl,inactive,–
Cc1nn(CC(=O)NCCc2ccccc2)c(=O)c2c1sc1ccccc12,inactive,–
COc1ccc(C(=O)CCc2ccccc2O)c(OC)c1,inactive,–
COc1ccc(CNS(=O)(=O)c2cc3c4c(c2)CCN4C(=O)CC3)cc1,inactive,–
CCOC(=O)c1nc(-c2ccc3c(c2)OCO3)[nH]c1C,inactive,–
CCOc1ccc(/C=N/NC(=O)CSc2ccccn2)cc1O,inactive,–
COc1ccc(CNC(=O)C(Cc2ccccc2)n2cccc2)cc1 (stereo not drawn),–,-36.8% [at 102 µM]
O=C(CCN1c2ccccc2Sc2ccccc21)Nc1ccccc1,50.1 µM (active),–
COc1cccc(-c2noc(C3CCCN(C(=O)c4ccc(F)cc4)C3)n2)c1 (stereo not drawn),inactive,–
Cc1ccccc1NC(=O)Cn1c(=O)n(CCCCC(=O)NCc2ccccc2Cl)c(=O)c2ccccc21,inactive,–
CC(C(=O)Nc1ccc(O)c(C(=O)O)c1)N1C(=O)/C(=C/c2cccs2)SC1=S (stereo not drawn),35.5 µM (active),–
Oc1ccc(CN2CCN(c3ncccn3)CC2)cc1,79.4 µM (active),–
CCCn1c2ccccc2c2cnn(CC(=O)N3CCCC(C(=O)OCC)C3)c(=O)c21 (stereo not drawn),inactive,–
Cc1ccc(S(=O)(=O)CC(=O)Nc2sc(C)c(C)c2C(N)=O)cc1,–,-22.4% [at 0.501 µM]
O=C1NC(c2ccccc2)Oc2ccccc21 (stereo not drawn),inactive,–
COc1ccc(-c2cn3c(n2)sc2cc(C(=O)Nc4ccc(F)cc4)ccc23)cc1,inactive,–
C/C(=N\NC(=O)c1ccccc1F)c1ccccn1,inactive,–
Clc1ccc(CN2CCCCCC2)cc1Cl,22.4 µM (active),–
Fc1ccccc1Oc1ncnc2c1oc1ccccc12,inactive,–
O=C(Oc1ccccc1C(=S)N1CCCCC1)c1cc([N+](=O)[O-])cc([N+](=O)[O-])c1,3.55 µM (active),–
CCc1c(C)nc(N)n2c(SCC(=O)NC3CCCCC3)nnc12,inactive,–
Cc1cc(C)c(SCCc2ccncc2)c(C)c1,inactive,–
CC(C)C(c1nnnn1CCc1ccccc1)N1CCN(C(=O)c2ccco2)CC1 (stereo not drawn),inactive,–
COc1cccc(-c2nnc3n(CCc4ccccc4)c(=O)c4ccccc4n23)c1O,inactive,–
COc1ccccc1N1CCN(C(=O)c2cc(-c3ccc(Cl)c(Cl)c3)on2)CC1,inactive,–

Structure (SMILES),Potency,"activity, negative = inhibition"
N#CC1(NC(=O)COC(=O)CSc2ccc(F)cc2)CCCCC1,–,0.383% [at 102 µM]
Cc1nnc(SCc2cccc(Cl)c2)n(N)c1=O,inactive,–
Cc1ccc(N=C2NC(=O)/C(=C/C=C/c3ccco3)S2)cc1C,10 µM (active),–
COc1ccccc1N1CCN(CCN2C(=O)c3ccccc3C(C)(C)C2=O)CC1,inactive,–
Cc1ccc(S(=O)(=O)N2CCCc3cc(NS(=O)(=O)c4cc(C)ccc4C)ccc32)cc1,inactive,–
Cn1c(=O)c(=O)n(C)c2cc(NC(=O)c3ccccc3Br)ccc21,inactive,–
COc1ccc(CCN(Cc2cc3cccc(C)c3[nH]c2=O)C(=O)N2CCCC2)cc1OC,–,-36.8% [at 12.7 µM]
Cc1cccc(NC(=O)c2cccc(S(=O)(=O)N3CCCC3)c2)n1,inactive,–
CNS(=O)(=O)c1cccc(C(=O)OCCCC(=O)c2ccccc2)c1,–,-6.99% [at 12.7 µM]
COC(=O)c1ccccc1NS(=O)(=O)c1ccc2c(c1)CCCN2C(C)=O,inactive,–
Cc1ccc(Cn2c(=O)n(Cc3nc(-c4ccccc4)no3)c(=O)c3cc4c(cc32)OCO4)cc1,inactive,–
COC(=O)c1cc(S(=O)(=O)N2CCN(c3cc(Cl)ccc3C)CC2)c[nH]1,inactive,–
O=C(c1ccccc1)c1ccc(OCC(O)CN2CCCC2)cc1 (stereo not drawn),inactive,–
COc1cccc(-c2cc(C(=O)N/N=C/c3ccc(OC)c(COC(C)=O)c3)c3ccccc3n2)c1,inactive,–
Oc1ccccc1C1=NN(c2ccccc2)C(c2ccccc2)C1 (stereo not drawn),inactive,–
Cc1ccc(-c2nnc3c4ccccc4c(C)nn23)cc1NC(=O)c1cccc(Br)c1,inactive,–
CN(C)S(=O)(=O)N1CCC(Oc2cccc(C(=O)NCCCC3CCCC3)c2)CC1,inactive,–
CCc1nnc(NC(=O)c2c(O)c3c([nH]c2=O)CCCC3)s1,inactive,–
CSc1ccccc1NC(=O)C(C)N1C(=O)c2ccccc2S1(=O)=O (stereo not drawn),inactive,–
O=C(NCc1ccco1)C1(c2ccc(Cl)cc2)CCCC1,inactive,–
Cc1ccc2nc(N(CCN(C)C)C(=O)C3=COCCO3)sc2c1,79.4 µM (active),–
CCOc1ccc(-c2nonc2NC(=O)c2oc3ccc(CC)cc3c2C)cc1,inactive,–
CN1C(=O)c2[nH]nc(-c3ccc(F)cc3)c2C1c1ccccn1 (stereo not drawn),inactive,–
COc1ccc(NC(=O)COC(=O)Cn2c(C)nc3ccccc32)cc1OC,inactive,–
Cc1ccc(CCNC(=O)c2ccc(CNS(=O)(=O)c3ccc(C)cc3)cc2)cc1,inactive,–

Structure (SMILES),Potency,"activity, negative = inhibition"
Cc1nc2ccn(Cc3cccs3)c(=O)c2cc1C(=O)NCc1ccc(Cl)cc1,inactive,–
O=C1CCc2cc(S(=O)(=O)Nc3ccc(C(F)(F)F)cc3)cc3c2N1CC3,–,-22.3% [at 0.501 µM]
Cc1nnc(NC(=O)Nc2ccc(Cl)c(Cl)c2)s1,inactive,–
COc1ccc(CC(=O)Nc2nnc3n2CCS3)cc1OC,12.6 µM (active),–
FC(F)(F)c1cc(-c2ccco2)nc(N2CCOCC2)n1,inactive,–
O=C(COc1ccccc1Cl)Nc1ccccc1C(=O)NC1CC1,inactive,–
CC(=O)c1c(C)[nH]c(C(=O)OCC(=O)Nc2cc(S(=O)(=O)N3CCCCC3)ccc2C)c1C,inactive,–
Cn1c(=O)c2[nH]c(NCC3CCCO3)nc2n(-c2ccccc2)c1=O (stereo not drawn),8.91 µM (active),–
CN(C(=O)CSc1nnc(NC(=O)Nc2ccccc2)s1)c1ccccc1,inactive,–
CCc1ccccc1N1C(=O)C2C3CC(=O)C(c4ccccc43)C2C1=O (stereo not drawn),inactive,–
O=C(NCc1ccc(F)cc1)c1ccc(Cn2c(SCc3ccc(F)cc3)nc3cccnc32)cc1,inactive,–
O=C(NCc1ccccn1)c1c(O)c2c([nH]c1=O)CCCC2,inactive,–
COCCNCCOCCOc1cccc(OC)c1,inactive,–
COc1ccc(-c2nn3c(-c4ccc(OC)cc4)nnc3c3ccccc23)cc1,inactive,–
O=C(CN1CCN(S(=O)(=O)c2ccc(Cl)s2)CC1)N1CCCCC1,–,18.1% [at 2.33 µM]
Cc1cc(NC(=O)COC(=O)COc2ccc(Cl)cc2C)c([N+](=O)[O-])cc1C,8.91 µM (active),–
Clc1ccc(CSc2nnc(/C=C/c3ccccc3)o2)c(Cl)c1,inactive,–
COc1ccc(-c2ocnc2C(=O)Nc2ccc3c(c2)CCC3)cc1,inactive,–
COc1cccc2sc(N(CCCN(C)C)C(=O)C(c3ccccc3)c3ccccc3)nc12,6.31 µM (active),–
Cc1ccc(-n2c(CNc3ccc(F)cc3)nnc2SCC(=O)N2CCOCC2)cc1,inactive,–
COCCN1C(=O)C(=O)/C(=C(/O)c2ccc(S(=O)(=O)N3CCOCC3)cc2)C1c1ccc(OC)c(OC)c1 (stereo not drawn),inactive,–
Cc1ccc(NC(=S)N(CCCN2CCC(C)CC2)Cc2ccco2)cc1,inactive,–
COc1ccc(-n2cnc3cc(NCc4ccco4)ccc32)cc1,44.7 µM (active),–
